Screening data: PubChem, several laboratories
An excerpt weighted towards active compounds, which were near 6.2% of everything screened.
AI-2 QS modul = modulates the Vibrio harveyi AI-2 quorum sensing system. Vibrio harveyi JMH597 AI-2 luminescence/OD600 ratio, 9 h; hits give low values; strain lacks LuxN and CqsS sensors; 0 = neutral-control median. activity change, % at 7.5 µM. actives 0.4% (n = 300,000). AID 2094; in the data active = activity change below about -75%, passing the limit was not always enough;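 also: luminescence divided by OD600 gain over 9 h not by final OD600 alone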
Cardio protect = modulators protecting cardiomyocytes from myocardial damage; H9c2 cardiomyocytes, H2O2 injury protection, ATPLite, 2 h; actives 0.63% (n = 360,000); protection from H2O2 cell death, % at 20 µM;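 active = compounds giving at least 50% protection of heart cells from peroxide-induced death in the single-dose screen, raw or plate-pattern-corrected value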;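 also: 0% = DMSO wells with peroxide and 100% = DMSO wells without peroxide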
Mot1-301 SUMO = SUMOylation pathway inhibition by Mot1-301 growth rescue; S. cerevisiae Mot1-301 growth rescue, ATP luminescence, 38.5C; percent above DMSO median, 100 means doubled; growth rescue, % at 18.8 µM; actives 1% (n = 320,000);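 active = every valid replicate shows activation above 250% relative to neutral control wells; inactive = the rest, any valid replicate at or below 250%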;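 also: OY570 slx delta 5 strain wells were the positive control but not used for scaling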
NTR1 agonist = NTR1 (human) agonism. NTR1-U2OS beta-arrestin-GFP spot imaging, agonist mode. AID 493036. actives 0.17% (n = 330,000). activation, % at 20 µM. P30989;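 active = activation at or above 40% of the spot to cytoplasm intensity ratio, with at least 20 cells analyzed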;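 also: 0% = DMSO without peptide and 100% = 100 nM NTR1 peptide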
Target sequence (P30989 whole entry, looked up): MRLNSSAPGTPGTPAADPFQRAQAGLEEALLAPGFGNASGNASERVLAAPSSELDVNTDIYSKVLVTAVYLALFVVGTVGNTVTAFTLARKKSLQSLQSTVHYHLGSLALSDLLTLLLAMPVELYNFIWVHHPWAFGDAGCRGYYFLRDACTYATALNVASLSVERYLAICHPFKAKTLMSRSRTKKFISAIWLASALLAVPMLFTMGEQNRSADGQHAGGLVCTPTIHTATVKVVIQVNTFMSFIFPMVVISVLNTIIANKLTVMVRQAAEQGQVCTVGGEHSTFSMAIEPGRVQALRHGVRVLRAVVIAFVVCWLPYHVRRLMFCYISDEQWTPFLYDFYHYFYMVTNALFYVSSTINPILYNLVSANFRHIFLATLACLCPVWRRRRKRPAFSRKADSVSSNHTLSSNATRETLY
NR3A LBD binder = modulates the human NR3A ligand-binding domain; NR3A LBD differential scanning fluorimetry, Tm shift; 0% = protein alone, 100% = glycine-bound protein; Tm shift relative to glycine control, % at 25 µM; actives 2.5% (n = 340,000); AID 1259313;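 active = melting temperature shift of at least 10% of the positive control shift, at one fixed dose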
AHR act = human AHR activation | AID 2796 | actives 2.5% (n = 320,000) | P35869 | activation, % at 5 µM | AHR-responsive luciferase reporter cells, luminescence; in the data active = activation above about 47%;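 also: 0% = vehicle wells and 100% = reference agonist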
The depositor's hits bear a star; / = no result shown.

SMILES	AI-2 QS modul	Cardio protect	Mot1-301 SUMO	NTR1 agonist	NR3A LBD binder	AHR act
COc1cc(/C=N/Nc2snc(SC)c2C#N)ccc1O	12	0	-11	5	20*	73*
O=C(N/N=C/c1ccncc1)c1cccc(NC(=O)c2ccc(Cl)cc2)c1	15	11	-13	3	26*	1
COC(=O)[C@H](C)NC(=O)Nc1ccc(OC)c(OC)c1	9	-2	96	0	2	-2
CC(c1ccncn1)N(C)C(=O)c1ccc2oc(Cc3ccccc3)nc2c1 (stereo not drawn)	29	-1	3	0	2	-5
CCOC(=O)c1sc(=S)n(Cc2ccccc2)c1N	-86*	-1	-18	-1	-9	4
O=C(O)C1CCN(S(=O)(=O)c2ccc(N3CCC(O)CC3)c([N+](=O)[O-])c2)CC1	24	5	-15	0	0	-2
Nc1nc(-c2ccc3c(c2)NC(=O)CO3)cs1	18	5	-8	1	3	5
Cc1ccc(/C(N)=N/OC(=O)CCc2ccccc2)cc1	-77*	-6	42	6	-13	0
Cc1nc(SCc2cccc(F)c2)[nH]c(=O)c1C#N	/	5	-15	1	13*	-3
CCC1CCCCN1C(=O)Cn1c(=O)n(CCCC(=O)NCc2ccco2)c(=O)c2sccc21 (stereo not drawn)	-1	2	95	-1	-4	1
COc1ccc(OC)c(S(=O)(=O)N2CCCC(C(=O)NCCN3CCOCC3)C2)c1 (stereo not drawn)	20	-4	0	0	2	0
CCOC(=O)c1c(NC(=O)Nc2ccc(Cl)cc2)sc(C)c1C	3	2	-9	-1	1	8
O=C(N/N=C/c1ccc(O)cc1O)NC12CC3CC(CC(C3)C1)C2	30	52*	-3	9	0	0
CCOC(=O)c1sc(N(Cc2ccccc2)C(=O)COC(=O)c2ccc(O)cc2)nc1C	50	-16	-3	36	29*	4
O=[N+]([O-])c1cccc(-c2nc(NCc3ccccc3)c3ccccc3n2)c1	20	-10	5	18	339*	88*
O=C(NC(=O)c1ccccc1)Nc1cccc(S(=O)(=O)N2CCCCC2)c1	20	0	5	0	0	-1
NCCCn1c(C(=O)c2cc(Cl)c(N)c(Cl)c2)c2ccccc2[n+]1[O-]	3	12	0	0	2	72*
O=C(Nc1ccc2c(c1)OCCO2)c1[nH]c(C(F)(F)F)nc1-c1ccccc1	/	-6	/	/	/	/
COc1ccc(S(=O)(=O)Nc2ccccc2)cc1	25	8	-3	2	0	1
CC(NC(=S)Nc1ccc(OC(F)F)c(Cl)c1)C(C)(C)C (stereo not drawn)	15	-25	-5	10	6	10
COc1cccc(-c2nnc(Nc3nc4c(F)cccc4s3)o2)c1	37	-23	188	1	-5	64*
O=C(NCc1ccc(Cl)cc1)c1csc(-c2cccnc2)n1	10	-6	27	1	-1	52*
COc1ccc(CCNC(=O)c2ccc3ccccc3n2)cc1	17	-12	-25	0	0	19
CCCc1ccc(OC(=O)c2ccc(O)cc2Cl)cc1	18	-8	7	13	16*	-1
COc1cc(C#Cc2c(-c3cncn3C)n(C)c3ccc(-c4ccc(OC)nc4)cc23)cc(OC)c1	/	-2	-1	0	-8	60*
SMILES	AI-2 QS modul	Cardio protect	Mot1-301 SUMO	NTR1 agonist	NR3A LBD binder	AHR act
CC(C)C[C@H]1CNC(=S)N1C[C@H]1CCCN1C[C@H](Cc1ccc(O)cc1)N1C[C@H](Cc2ccccc2)N(CC2CCCCCC2)C1=S	/	-6	/	/	/	/
C=CCn1c(SCC(=O)Nc2ccc3c(c2)OCCO3)nc2cc(C(=O)O)ccc2c1=O	/	5	-9	-1	0	2
COc1ccc(C(=O)Nc2ccc(N3CCN(C(=O)c4cccs4)CC3)cc2)cc1Br	25	14	5	0	5	-2
Cc1nc2ccccc2c2c(N)c3ccccc3n12	51	66*	-24	0	1	10
CC(C)(C)c1cc(NCc2ccccn2)n2ncc(-c3ccc(Cl)cc3)c2n1	-1	3	-15	11	13*	1
CCCCCCN1C[C@@H](O)[C@H](n2cc(COC(=O)c3ccccc3)nn2)C[C@@H]1c1ccccc1	/	-20	/	/	/	/
CCCNC(=O)c1ccc2c(=O)c(O)c(-c3ccsc3)[nH]c2c1	-5	51*	-2	2	-2	16
CCN(CC(=O)Nc1ccc(OC)cc1)C(=O)c1ccc(OCc2c(C)noc2C)cc1	/	-4	/	/	-1	/
Cc1ccc(NC(=O)Nc2cccc(F)c2)nc1	3	-4	10	1	21*	/
Cc1c(C(=O)N2CCCC(C)(C(=O)NS(=O)(=O)C3CC3)C2)oc2ccccc12 (stereo not drawn)	/	3	/	/	/	/
Cc1ccn2cc(-c3ccc(Br)cc3)nc2c1	11	-25	68	2	-10	74*
C[C@H]1CN([C@@H](C)CO)C(=O)c2cc(Br)cnc2O[C@H]1CN(C)S(=O)(=O)c1ccccc1F	/	10	/	/	/	/
COc1ccc(CN2CCNC(=O)C2CC(=O)NCCc2c[nH]c3ccccc23)c(OC)c1 (stereo not drawn)	30	2	524*	1	-4	2
CCCS(=O)(=O)NC(=O)C1(C)CCN(C(=O)c2ccccc2C(F)(F)F)C1 (stereo not drawn)	/	-7	/	/	/	/
CCOC(=O)C1(C)CCN1C(=O)c1cc2ccccc2s1 (stereo not drawn)	/	3	/	/	/	/
COc1ccc(NC(=S)N/N=C/c2ccc(F)c(F)c2)cc1	-6	-5	10	4	3	114*
COc1ccc(Br)cc1C=NNS(=O)(=O)c1ccc(C)cc1	/	-5	/	/	/	/
CCc1nc(Nc2ccc(F)cc2)c2oc3ccccc3c2n1	24	-3	-6	6	7	24
O=C(Nc1ccc(-c2nc3ccccc3s2)cc1)C1=COCCO1	-1	-24	-34	0	30*	50*
N#C/C(=C(/O)C(Cl)(Cl)Cl)c1nc2ccccc2[nH]1	23	-16	32	4	-4	53*
CCCCN(C(=O)COC(=O)COc1c(C)cc(C)cc1C)c1c(N)n(CCC)c(=O)[nH]c1=O	17	0	287*	0	32*	0
